In PubChem BioAssay AID2606 (The Scripps Research Institute Molecular Screening Center, 2010):
About 160 (0.05%) of roughly 320,000 compounds were called active. Cut-off read from the data, not from the text of the source: active = inhibition above about 38%; inactive = the rest. For the sample, actives were picked, then their nearest neighbours and some compounds at random.

Molecular target: Serine protease Rv3671c (Mycobacterium tuberculosis (strain ATCC 25618 / H37Rv)) (UniProt P9WHR9)
Test: inhibition of M. tuberculosis membrane protease Rv3671c – biochemical, fluorescence polarization, M. tuberculosis H37Rv, primary screen (AID 2606);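 note: extracellular domain of Rv3671c used as enzyme; 0% = enzyme with DMSO and 100% = no enzyme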
Conditions: at 5.96 µM; stronger effect = higher value

Sequence of Serine protease Rv3671c (Mycobacterium tuberculosis (strain ATCC 25618 / H37Rv)) (P9WHR9 whole entry, looked up, the tested form may be a part): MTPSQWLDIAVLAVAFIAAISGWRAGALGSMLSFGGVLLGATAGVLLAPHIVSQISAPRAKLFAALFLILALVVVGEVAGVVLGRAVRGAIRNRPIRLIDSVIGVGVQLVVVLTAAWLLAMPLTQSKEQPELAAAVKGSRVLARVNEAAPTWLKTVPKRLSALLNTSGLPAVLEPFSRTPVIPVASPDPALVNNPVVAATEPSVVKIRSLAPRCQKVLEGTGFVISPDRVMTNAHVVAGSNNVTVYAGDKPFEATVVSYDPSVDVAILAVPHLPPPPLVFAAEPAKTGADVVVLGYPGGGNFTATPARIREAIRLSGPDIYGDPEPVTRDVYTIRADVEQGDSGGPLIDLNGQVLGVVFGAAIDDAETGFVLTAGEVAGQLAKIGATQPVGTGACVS

Row | SMILES | inhibition
1 | Cc1c(Br)c([N+](=O)[O-])nn1CC(=O)Nc1sc2c(c1C(=O)OC(C)C)CCC(C)C2 (stereo not given) | -2.96% (inactive)
2 | CCN(CC)c1ccc(C2C3CCCCC3(O)CCN2CC(=O)Nc2ccccc2)cc1 (stereo not given) | 5.48% (inactive)
3 | NS(=O)(=O)c1ccc(CNC(=O)c2ccc(Cl)cc2[N+](=O)[O-])cc1 | -8.53% (inactive)
4 | Cc1cnc(C(=O)N2CCCC(C(=O)c3ccc(C(F)(F)F)cc3)C2)cn1 (stereo not given) | -4.62% (inactive)
5 | CC(C)CCNC(=O)c1cccnc1Sc1ccccc1 | -12.3% (inactive)
6 | CC(c1nnc(SCC(=O)Nc2sccc2C#N)n1-c1ccc(Cl)cc1)N(C)C (stereo not given) | 3.82% (inactive)
7 | Cc1noc(C)c1NC(=O)Nc1ccc2c(c1)C(=O)N([C@H](C)CO)C[C@H](C)[C@@H](CN(C)C(=O)Nc1ccc(C(F)(F)F)cc1)O2 | 0.65% (inactive)
8 | Cc1cc(NC(=O)CCC(=O)N(Cc2ccccc2)C(C(=O)NC2CCCC2)c2ccc(C)o2)no1 (stereo not given) | -5.73% (inactive)
9 | COc1ccc(Cn2c(O)c(/C=C3/C=CC=N3)c(=O)[nH]c2=O)cc1 | -6.46% (inactive)
10 | CS(=O)(=O)c1ccccc1C(=O)Nc1ccc2sccc2c1 | -4.05% (inactive)
11 | CCN(CC)CCCN=C(N)N | 1.64% (inactive)
12 | CN=C1C=C/C(=N/N=c2\ccn(O)cc2C)C=C1C | -17.4% (inactive)
13 | COc1ccc(/C=N/N=C/c2c[nH]c(=O)c(C#N)c2Nc2ccccc2)cc1 | -1.73% (inactive)
14 | CCN(C(=O)Cc1c(C(=O)O)n(CC)c2ccccc12)c1ccccc1C | 4.47% (inactive)
15 | CCOc1ccc(/C=C(/NC(=O)c2ccccc2)C(=O)NCCC(=O)O)cc1 | -7.39% (inactive)
16 | CSc1nc2ccccc2cc1/C=C(\C#N)c1ccc(Cl)cc1Cl | 3.83% (inactive)
17 | O=C(Nc1ccc(Br)cc1)c1cc(S(=O)(=O)Nc2ccccn2)ccc1Cl | -7.4% (inactive)
18 | CCOc1ccc(N(CC(=O)Nc2cccc(OC)c2)S(C)(=O)=O)cc1 | -3.74% (inactive)
19 | COc1cccc(/C=C2\SC(=N)N(c3ccc(F)cc3)C2=O)c1 | 7.8% (inactive)
20 | COCCn1c(SCC(=O)c2[nH]c(C)c(C(C)=O)c2C)nc2ccccc2c1=O | 1.17% (inactive)
21 | CN=C(c1ccccc1)c1c(C)cccc1C | 10.9% (inactive)
22 | Cc1ccc2c(C)c(C(=O)N3CCN(c4ccncc4)CC3)oc2c1C | 10.5% (inactive)
23 | O=C(Cn1ccc([N+](=O)[O-])n1)NCc1cccs1 | 2.31% (inactive)

Row | SMILES | inhibition
24 | O=C(NCc1ccccc1)C1=C[C@@H](c2ccccc2)C[C@@H](OCCCCO)O1 | -9.25% (inactive)
25 | CCc1cccc(NC(=O)CCCN2C(=O)C(c3ccccc3)Oc3cccnc32)c1 (stereo not given) | -9.9% (inactive)
26 | Cn1cnc(S(=O)(=O)Nc2ccc3c(c2)OCCO3)c1 | -5.54% (inactive)
27 | CCCN(CCC)S(=O)(=O)c1ccc(C(=O)NNC(=O)c2cc(OC)c(OC)c(OC)c2)cc1 | 2.22% (inactive)
28 | O=C1CN(C(=O)COc2c(Cl)cccc2Cl)c2ccccc2N1 | 0.62% (inactive)
29 | CC(=O)N1Cc2ccccc2CC1C(=O)O (stereo not given) | -1.84% (inactive)
30 | COC(=O)c1cccc(N(CC(=O)NCC2CCCO2)C(=O)CCC(=O)Nc2cc(C)on2)c1 (stereo not given) | -6.9% (inactive)
31 | CCc1cccc2c(C=C(C#N)C#N)cn(CC(=O)N3CCCCC3)c12 | -5.84% (inactive)
32 | O=S(=O)(NC1CC2CCC1C2)c1ccc(Cl)cc1 (stereo not given) | 0.26% (inactive)
33 | O=C1c2ccccc2C(=O)N1CCc1nn[nH]n1 | -7.39% (inactive)
34 | O=C(NCCN1CCOC1=O)C1CCC(=O)N(CCc2ccc(Cl)cc2)C1 (stereo not given) | -0.05% (inactive)
35 | C=C1C2C[C@H](O)C(C)(C)[C@@]2(O)[C@H](O)C[C@]23C[C@@](C)(O)[C@H](CC[C@H]12)[C@H]3O (stereo not given in full) | 8.16% (inactive)
36 | Cc1ccc(S(=O)(=O)NC(=O)COc2ccccc2C)cc1 | 7.88% (inactive)
37 | O=C(CNC(=O)c1ccccc1F)OCC(=O)c1c[nH]c2ccccc12 | 3.57% (inactive)
38 | CC(Sc1nnc(-c2cccs2)n1C1CC1)C(=O)NCC1CCCO1 (stereo not given) | 3.19% (inactive)
39 | CCNc1nc(N)nc(Oc2ccc(OCC)nn2)n1 | 1.15% (inactive)
40 | CCOc1ccccc1NC(=O)C1CCCN(S(=O)(=O)c2ccccc2)C1 (stereo not given) | -17.1% (inactive)
41 | CC(C)(C)NS(=O)(=O)NC(=O)C1=C(N2CCCC2)COC1=O | -1.86% (inactive)
42 | CC(C)(C)S(=O)(=O)c1ccccc1-c1noc(-c2ccccc2)c1C(N)=O | 8.18% (inactive)
43 | CN(C)CC(C)(C)CNC(=O)c1cc(Br)cc(Br)c1O | 9.55% (inactive)
44 | CSc1ccc(C(=O)C2CCCN(C(=O)c3ccc(C)nc3)C2)cc1 (stereo not given) | 1.04% (inactive)
45 | COCCN(Cc1nc(-c2ccc(C(F)(F)F)cc2)no1)C(C)C | -6.51% (inactive)
46 | COc1ccc(OC)c(NC(=O)Cc2cccs2)c1 | 2.15% (inactive)

Row | SMILES | inhibition
47 | CCN(C(=O)CSc1nnnn1-c1ccccc1OC)C1CCS(=O)(=O)C1 (stereo not given) | 2.72% (inactive)
48 | C=CCn1c(=S)[nH]c2scc(-c3ccco3)c2c1=O | 6.27% (inactive)
49 | C/C(=N/NC(=O)CN1CCN(S(=O)(=O)c2ccc(Br)cc2)CC1)c1ccncc1 | -1.08% (inactive)
50 | CN(C)C(=O)N=NC(=O)N(C)C | -1.83% (inactive)
51 | OC(COCc1ccco1)CN1CCN(c2ccccc2)CC1 (stereo not given) | 5.86% (inactive)
52 | COc1cccc(CNc2ncc(-c3ccccc3)n2C)c1 | -4.35% (inactive)
53 | CCOc1ccc(OCC)c(NC(=O)CN(C)S(=O)(=O)c2cccc3nsnc23)c1 | 4.81% (inactive)
54 | CC(=O)c1ccc(N2CCN(C(=O)CCNC(=O)Cn3ccc4ccccc4c3=O)CC2)cc1 | -8.01% (inactive)
55 | Cc1ccc(-n2c(SCC(=O)Nc3ncc(Cl)cc3Cl)nc3ccccc32)cc1 | -17.4% (inactive)
56 | Cc1nc2nc[nH]n2c(=O)c1NC(=O)c1cccc(OCC(C)C)c1 | 2.66% (inactive)
57 | O=c1[nH]c2ccccc2n2c(-c3ccccc3)nnc12 | -13% (inactive)
58 | CCc1ccc(N(C(=O)c2csnn2)C(C(=O)NC2CCCCC2)c2cccnc2)cc1 (stereo not given) | -1.12% (inactive)
59 | CCS(=O)(=O)N1Cc2ccccc2CC1C(=O)Nc1nc2ccc(F)cc2s1 (stereo not given) | -18.8% (inactive)
60 | O=C(COC(=O)c1ccc(S(=O)(=O)N2CCc3ccccc3C2)cc1)NC(=O)NCc1ccco1 | -44.5% (inactive)
61 | CC(C)C(=O)N1CCN(CCN=CC2=C(O)CC(c3ccco3)CC2=O)CC1 (stereo not given) | -4.57% (inactive)
62 | COc1ccc(O[C@H]2C=C[C@@H](c3ccccc3)O[C@@H]2CO/N=C/C[C@@H]2C=C[C@H](OC(C)=O)[C@@H](COC(C)=O)O2)cc1 | -1.84% (inactive)
63 | N#C/C=C\Oc1ccc(Cl)cc1N | -2.18% (inactive)
64 | C[C@@H](NC(=O)c1nc[nH]c1C(=O)N1CCN(C(=O)OC(C)(C)C)CC1)c1ccccc1 | -6.88% (inactive)
65 | Cc1cccc(C)c1NC(=O)N1CC=C(n2c(=O)[nH]c3ccccc32)CC1 | 1.3% (inactive)
66 | CNC(=O)/C(C#N)=C/c1c(F)cccc1Cl | -0.68% (inactive)
67 | Cc1ccc(Cl)cc1NC(=O)C1CCN(S(C)(=O)=O)CC1 | 5.08% (inactive)
68 | CCOC(=O)[C@@H]1[C@H]2COc3ccc(Br)cc3[C@H]2N2C(=O)N(c3ccc(C)cc3)C(=O)[C@@]12C | 0.17% (inactive)
69 | CCO[C@@H]1OC(C(=O)NC2CC2)=C[C@H](C)[C@H]1CCCO | 3.42% (inactive)

Row | SMILES | inhibition
70 | CN(Cc1ccccc1)C(=O)COC(=O)c1ccccc1Nc1ccccc1 | -5.06% (inactive)
71 | Cc1cc(F)ccc1S(=O)(=O)Nc1ncnc2scc(-c3ccc(F)cc3)c12 | -10.2% (inactive)
72 | Cn1sc(=O)c2cc(S(=O)(=O)NC3CC3)ccc21 | -8.37% (inactive)
73 | C=CCn1c(-c2ccc(Cl)cc2)ccc(C#N)c1=O | -12.4% (inactive)
74 | Cc1ccn2c(=O)c(NC(=O)c3cccc4ccccc34)c(C)nc2c1 | -5.92% (inactive)
75 | Cc1ccc(-c2ccnc3nc(Sc4ncc(C(F)(F)F)cc4Cl)nn23)cc1 | -7.05% (inactive)
76 | Nc1nc(-c2sc3nc4c(cc3c2N)CCCC4)nc(N2CCOCC2)n1 | -3.34% (inactive)
77 | CC(C)(COC(=O)Nc1ccccc1)COC(=O)Nc1ccccc1 | -8% (inactive)
78 | Fc1ccccc1CCNc1nnnn1-c1ccccc1 | -6.29% (inactive)
79 | Cc1ccc(N2CCN(c3ccc([N+](=O)[O-])cn3)CC2)c(C)c1 | -8.33% (inactive)
80 | CCCc1nc2ccccc2c(C(=O)OCc2nnc(-c3cc(OC)c(OC)c(OC)c3)o2)c1CC | -9.57% (inactive)
81 | O=C(COc1ccc(-c2ccccc2)cc1)NN=C1CCCC1 | -4.38% (inactive)
82 | O=C(c1ccccc1F)N1CCN(S(=O)(=O)c2ccc(Br)cc2)CC1 | -4.63% (inactive)
83 | O=C(O)C(c1ccccc1)C1(O)CCCCC1 (stereo not given) | 8.1% (inactive)
84 | CC(=O)c1ccc(N2CCN(S(=O)(=O)c3c(C)[nH]c(=O)[nH]c3=O)CC2)cc1 | 5.45% (inactive)
85 | CC(Sc1nnc(Cc2ccc([N+](=O)[O-])cc2)o1)C(N)=O (stereo not given) | -0.21% (inactive)
86 | O=C(Nc1nnc(Cc2ccc(Cl)cc2)s1)c1ccncc1 | 7.51% (inactive)
87 | CC(=O)OCCOCn1cnn2c(=O)c(Br)c(C)nc12 | 9.74% (inactive)
88 | CCOc1ncccc1C(=O)OCC(=O)c1c[nH]c2ccccc12 | 2.18% (inactive)
89 | Cc1cc(NC(=O)CN2C(=O)NC(CC(C)C)C2=O)no1 (stereo not given) | 2.81% (inactive)
90 | Cc1cc(O)ccc1NC1=CC(=O)CC(C)(C)C1 | -4.53% (inactive)
